Bioassay records: PubChem, National Center for Advancing Translational Sciences (NCATS)
The full list was thinned out, with hits kept by preference.
GALK inhibitor: galactokinase (human) inhibition; P51570; Purified GALK, Kinase-Glo residual ATP luminescence; Potency, µM (doses to about 57.5 µM), for the others: at the top dose activity change, negative = inhibition, actives largely listed as inhibitors; 270,000 compounds, 0.007% hits; AID 1868; further: on the % scale 0 is the no-effect control and ±100 the full control effect
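5 nM enzyme, 35 uM ATP, 100 uM galactose, 20 mM HEPES pH8.0, 5 mM MgCl2; 1 h RT; residual ATP by Kinase-Glo Plus luminescence, qHTS format.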
Eya2 inh: blocks the phosphatase activity of human Eya2 | O00167 | recombinant Eya2, OMFP fluorescence dephosphorylation (OMFP is methylfluorescein phosphate) | Potency, µM (highest dose often 76.9 µM), without a hit: at the highest dose activity, negative = inhibition, most hits filed as inhibitors | 330,000 compounds, 0.006% hits | AID 488837; further: on the % scale 0 is the no-effect control and ±100 the full control effect
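Eya2 (0.2 uM) preincubated 10 min at ambient with compound, then OMFP substrate added at 50 uM; 10 min reaction in 50 mM HEPES pH 7.5, 50 mM NaCl, 5 uM MgCl2, 0.05% BSA, 1 mM DTT. Fluorescence read at Ex 485/Em 525 nm.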
USP2a inh: USP2a (human) protease inhibition. O75604. USP2 core, Ub-CHOP2 coupled fluorogenic reporter, 485/531. Potency, µM (titrated, usually from 38.3 µM), without a hit: at the highest dose activity change, negative = inhibition, most hits filed as inhibitors. 330,000 compounds, 0.01% hits. AID 463254;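 further: plate controls were DMSO wells for no effect and full inhibition by NEM control for full effect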
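Deubiquitinase activity read as fluorescence (485/531 nm) after Ub-CHOP2 cleavage activates the enterokinase reporter on its substrate; USP2 core 10nM, Ub-CHOP2 and substrate 25nM each, 30min compound preincubation then 60min RT; data normalized to NEM, curves fitted.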
ClpP mod: qHTS Assay for Activators of ClpP | 340,000 compounds, 1.9% hits | ATP-dependent Clp protease proteolytic subunit (Bacillus subtilis (strain 168)), P80244 | AID 651965, 2013 | Potency, µM (series often up to 57.5 µM), for the others: top-dose activity change, negative = active | purified B. subtilis ClpP, FRET peptide cleavage, 20 min; active means well fitted falling curve with a large enough effect; inconclusive means small, poorly fitted or top-dose-only effect; inactive means no such curve, though single readings can be large or run the other way; further: the source files actives as falling curves though it sought activators and does not explain the sign; nearly all actives have a fitted effect of over 65% in size
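ClpP 10 microg/mL final, pH 8 Tris/KCl buffer with BSA, glycerol, Tween-20; compound pinned in; FRET-FV substrate; RT 20 min; Ex320/Em430; ΔFRET vs ADEP 5.8 microM, DMSO, no enzyme.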
* hit, by the source's call; ? = inconclusive; . = no result given; ! = not active in a repeat; [ ] = another dose, or the depositor's remark. Unless noted, the call rests on the fitted dose curve; in most records, active means well fitted inhibition curve with a large enough effect; inconclusive means small, poorly fitted or top-dose-only effect, or effect the other way; inactive means flat fitted curve, though single readings scatter. Potency means the concentration at half of the fitted maximal effect.

SMILES	GALK inhibitor	Eya2 inh	USP2a inh	ClpP mod
O=C(COC(=O)c1ccc2c(c1)OCO2)Nc1cccc(F)c1	.	-3.3%	-0.2%	-12.6%
CCCOc1ccc(-c2nc(OCC)c3ccccc3n2)cc1	1.5%	-2.3%	-3.9%	31.6µM*
CCCOc1ccc(/C=C2\SC(=S)N(CC3CCCO3)C2=O)cc1 (stereo not given)	0.2%	0.4%	?	-2.2%
O=c1c2c(nc3cc(-c4ccccc4)[nH]n13)CCS2	-1.1%	-6.0%	-1.5%	10µM*
CN(C)c1nc(-c2cccs2)cc(C(F)(F)F)c1C#N	1.2%	-8.9%	-0.3%	.
CC(C)Oc1ccc(C(=O)NNC(=O)c2ccccc2C(=O)O)cc1	-1.1%	7.9%	1.8%	0.4%
COCCn1c(=NC(=O)c2sc3ccccc3c2Cl)sc2cc(S(N)(=O)=O)ccc21	-3.1%	1.4%	0.3%	22.4µM*
Cc1ccc(OC(=O)c2ccccc2)cc1C	.	.	.	28.2µM*
COc1ccc(-n2nc3ccc(NC(=O)c4ccc(-c5cc(Cl)ccc5Cl)o4)cc3n2)cc1	.	.	.	3.3%
CCOc1ccc2oc(-c3ccccc3)c(C(=O)N(C)C)c2c1	-2.5%	-28.7%	2.4%	25.1µM*
COc1ccc(NC(=O)c2ccc(C(=O)Nc3ccc(OC)cc3OC)cc2)c(OC)c1	-0.5%	-2.2%	-3.1%	.
CCOC(=O)c1c(-c2ccccc2)csc1NC(=S)N(CC)CC	-0.3%	1.6%	-7.6%	.
CNC(=S)N(Cc1cccs1)Cc1cc2cc(OC)c(OC)cc2[nH]c1=O	0.5%	0.0%	0.0%	25.1µM*
CCOc1cc(C)c(-c2onc(C(F)(F)F)c2-c2csc(C)n2)c(O)c1	-1.4%	-7.1%	-6.6%	-1.7%
CCOC(=O)c1[nH]c2ccc(OC)cc2c1NC(=O)CCN1CCSCC1	.	3.9%	-1.5%	12.6µM*
CCOc1ccc(OC(=O)c2cccc(S(=O)(=O)N3CCN(C)CC3)c2)cc1	.	-27.6%	-1.2%	31.6µM*
COc1ccc(-c2nnc(-c3ccc(N)cc3)o2)cc1	-2.3%	-2.7%	1.2%	28.2µM*
CCOC(=O)c1cnc2c(OC)cccc2c1Nc1cccc(O)c1	.	.	.	1.8%
N#Cc1nc(Cc2ccccc2)oc1N1CCC(C(N)=O)CC1	-3.3%	2.2%	9.6%	12.6µM*
NC(=O)c1c(NC(=O)c2ccccc2)sc2c1CCc1ccccc1-2	-1.8%	22.4%	3.2%	31.6µM*
OCCNc1nc(N2CCCCC2)nc2ccccc12	3.2%	-7.3%	0.3%	.
FC(F)(F)c1nnc2sc(-c3ccncc3)nn12	0.4%	10.8%	-3.1%	0.4%
CCOC(=O)c1ccc(-c2ccc(CO)o2)cc1	.	0.7%	3.2%	0.708µM*
O=C(CSc1cccc2cccnc12)OCC(=O)c1ccccc1	.	-11.7%	2.6%	25.1µM*
CN(C)C(=O)CSc1cccc2cccnc12	0.7%	11.3%	1.9%	20µM*
SMILES	GALK inhibitor	Eya2 inh	USP2a inh	ClpP mod
COc1ccc2[nH]c3c(=O)n(CCCN4CCOCC4)cnc3c2c1	-1.4%	-1.7%	0.0%	4.5%
COc1ccc(C(=O)NN/C(C)=C/C(=O)C(F)(F)C(F)(F)C(F)(F)F)cc1	-0.1%	5.0%	0.1%	3.16µM*
CC(=O)c1c(O)c(C)c(-c2ccccc2)n(-c2ccccc2)c1=O	-0.8%	-4.6%	2.0%	22.4µM*
COc1ccc(-n2c(-c3ccccc3F)nc3c(cnn3-c3ccc(C)cc3)c2=O)cc1	.	.	.	25.1µM*
CCN(CC(=O)NCc1ccc(Cl)cc1)C(=O)c1cc(S(=O)(=O)N2CCOCC2)ccc1C	.	1.3%	1.5%	14.1µM*
COc1cc2[nH]c3c(=O)n(CCN4CCCCC4)cnc3c2cc1OC	2.7%	-2.9%	-0.6%	14.1µM*
Cn1c(=O)c(Cc2ccccc2)c(O)c2ccccc21	-0.9%	-8.0%	4.9%	25.1µM*
CCN(CC)CCCN(Cc1cc2cc(OC)ccc2[nH]c1=O)C(=O)Nc1ccc(F)cc1	-2.3%	-7.9%	2.7%	28.2µM*
COC(=O)c1cc(Cl)c(NC(=O)/C=C/c2ccc(Cl)cc2)cc1OC	0.2%	-9.7%	0.0%	6.8%
COc1cc(OC)cc(-n2c3nc4ccccc4nc3c3c(=O)n(CC4CCCO4)cnc32)c1 (stereo not given)	4.6%	14.0%	-0.4%	-7.2%
COC(=O)c1c(C)oc2ccc(N(C(=O)c3ccncc3)S(=O)(=O)c3ccc(C)cc3)cc12	-3.8%	-31.3%	2.1%	0.8%
Cc1ccc2[nH]c3c(=O)n(CCCN4CCOCC4)cnc3c2c1	2.9%	3.3%	0.5%	14.1µM*
COc1ccc(-c2cc(-c3ccc(C)cc3)nc(SCc3nnc(-c4ccccc4)o3)c2C#N)cc1OC	-0.8%	-6.2%	-1.1%	?
Cc1cccc(OCC(=O)O/N=C(\N)c2ccc(Cl)cc2)c1	2.1%	11.1%	6.0%	-4.8%
CCCCCC(=O)N/N=C/c1ccc(N(C)C)cc1	0.0%	1.9%	0.2%	28.2µM*
CCc1nc(N2CCOCC2)c(C#N)c2c1COC(C)(C)C2	1.6%	15.9%[15.4 µM]	3.2%	?
CCC(C)n1c(-c2ccco2)nc2nc3ccccc3nc21 (stereo not given)	.	-4.0%	2.6%	.
CCc1ccc2[nH]c(=O)c(CN(CCN(C)C)C(=O)Nc3ccccc3OC)cc2c1	-0.7%	-5.7%	1.3%	28.2µM*
CCCCCNC(=O)C(CCc1ccccc1)n1c(=O)c(-c2cc3ccccc3[nH]2)nc2ccccc21 (stereo not given)	.	.	.	32.6%
CCCCCOC(=O)Cc1c(O)c2ccccc2n(C)c1=O	5.6%	11.8%	1.3%	28.2µM*
Cc1ccc(C(=O)OCC(=O)Nc2ccc(N3CCOCC3)cc2)cc1	.	-27.5%	0.4%	31.6µM*
CCOC(=O)c1[nH]c2ccccc2c1NC(=O)CCN1CC(C)OC(C)C1 (stereo not given)	-1.8%	-7.3%	2.2%	-21.7%
COc1ccc(NC(=O)COC(=O)/C=C/c2ccc(OC)c(S(=O)(=O)N3CCOCC3)c2)cc1	-0.5%	-3.9%	-1.0%	-9.4%
CCOc1ccc(CNC(=O)c2cccc(NC(=O)N3CCSc4ncccc43)c2)cc1	.	.	.	-13.6%
O=C(N=C1SC2CS(=O)(=O)CC2N1c1c(Cl)cccc1Cl)C1CC1 (stereo not given)	8.8%	?	1.6%	-1.0%
SMILES	GALK inhibitor	Eya2 inh	USP2a inh	ClpP mod
Cc1ccc(-c2cc(C(=O)N3CCCC(C(F)(F)F)C3)c3ccccc3n2)o1 (stereo not given)	.	-9.2%	0.3%	15.8µM*
COC(=O)c1c(NC(=O)CN2CCC3(O)CCCCC3C2c2cc(OC)ccc2OC)sc(C)c1C (stereo not given)	-0.3%	-1.4%	-1.3%	28.2µM*
CC1(C(=O)Nc2cccc3cccnc23)CCN1Cc1cccc2c1OCO2 (stereo not given)	.	.	.	31.6µM*
Cc1ccccc1OCc1nnc(SCC(=O)Nc2ccc3c(c2)oc2ccccc23)n1C	-3.0%	3.4%	2.5%	14.1µM*
CC(OC(=O)c1cc(Cl)ccc1[N+](=O)[O-])C(=O)NC(C)c1ccc(F)cc1 (stereo not given)	-2.6%	-3.6%	6.4%	-1.5%
Cc1cccc(C2NC(=O)c3ccccc3N2)c1 (stereo not given)	.	.	.	28.2µM*
Cc1cccn2c(=O)c(C(=O)NC3CCCCC3C)c(O)nc12 (stereo not given)	.	-7.1%	0.9%	28.2µM*
